Measurements from PubChem BioAssay (Tox21).
Several values for one entry are separate records, joined by “and”; a condition that tells them apart may be missing. Identical values can stand only once. Values without a mark were called inactive. Records with an inconclusive call do not appear. Entries that show only a call come without a potency. Activity calls are given as the source filed them. Calls follow the shape of the dose curve; as a rule, active = well fitted curve in the direction sought with a large enough effect in the repeat runs; inconclusive = weak or mixed curves; inactive = no such curve, though single readings can be large; an effect the other way counts as inactive or inconclusive.

Experiments:
[1] = Caspase-3/7 induction in HepG2 cells by small molecules, qHTS assay (AID 1346978); also: nearly all actives have a fitted effect of over 15% in size
How it was run: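 Wild-type HepG2 cells (2,000/well) were settled 5 h at 37 C, 5% CO2, then exposed to compounds in DMSO for 17 h. Caspase-3/7 activity was read by luminescence 30 min after adding Caspase-Glo 3/7 reagent at room temperature.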

[2] = Caspase-3/7 induction in CHO-K1 cells by small molecules, qHTS cell viability counter screen (AID 1346979); also: nearly all actives have a fitted effect of over 35% in size; also: potency is read from the fitted curve at half-maximal effect
How it was run: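 Wild-type CHO-K1 cells (1,500/well) treated with compound after 5 h plating; after 16 h at 37C, viability read as CellTiter-Fluor fluorescence following 1 h reagent incubation, in the same wells as the caspase read.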

[3] = Caspase-3/7 induction in HepG2 cells by small molecules, qHTS cell viability counter screen (AID 1346981); also: nearly all actives have a fitted effect of over 30% in size; also: potency is read from the fitted curve at half-maximal effect; as to activity change, negative = cytotoxicity: series mostly up to about 92 µM
How it was run: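 Multiplexed with the caspase-3/7 assay: HepG2 cells, 16 hr compound treatment, CellTiter-Fluor viability detection by fluorescence.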

[4] = target: Nuclear receptor subfamily 1 group I member 2 (Homo sapiens) (UniProt O75469); test: Human pregnane X receptor (PXR) small molecule agonists, qHTS assay (AID 1346982); also: nearly all actives have a fitted effect of over 35% in size; also: potency is read from the fitted curve at half-maximal effect
Chain of Nuclear receptor subfamily 1 group I member 2 (Homo sapiens) (O75469 whole entry, looked up): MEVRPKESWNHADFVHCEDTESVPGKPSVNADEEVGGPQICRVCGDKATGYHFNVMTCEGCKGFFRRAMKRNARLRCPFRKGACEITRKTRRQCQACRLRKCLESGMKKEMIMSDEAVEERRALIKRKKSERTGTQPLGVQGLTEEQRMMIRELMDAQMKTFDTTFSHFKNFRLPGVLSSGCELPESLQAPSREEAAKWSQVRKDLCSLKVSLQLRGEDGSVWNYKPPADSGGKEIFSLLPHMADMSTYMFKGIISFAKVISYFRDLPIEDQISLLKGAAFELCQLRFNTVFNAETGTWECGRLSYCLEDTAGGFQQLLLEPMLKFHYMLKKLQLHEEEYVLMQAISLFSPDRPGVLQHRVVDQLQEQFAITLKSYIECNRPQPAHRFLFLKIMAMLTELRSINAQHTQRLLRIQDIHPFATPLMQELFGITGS
How it was run: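 We seeded PXR-Luc HepG2 cells in assay medium containing 5% charcoal-stripped FBS, added compounds 5 hr later, incubated 24 hr, and read luminescence with ONE-Glo reagent.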

[5] = target: Cytochrome P450 2D6 (Homo sapiens) (UniProt P10635); test: Cytochrome P450 Family 2 Subfamily D Member 6 (CYP2D6) small molecule antagonists: luciferase reporter qHTS assay (AID 1671196); also: nearly all actives have a fitted effect of over 50% in size; also: potency is read from the fitted curve at half-maximal effect; as to activity change, negative = inhibition: series mostly up to about 120 µM
Chain of Cytochrome P450 2D6 (Homo sapiens) (P10635 whole entry, looked up): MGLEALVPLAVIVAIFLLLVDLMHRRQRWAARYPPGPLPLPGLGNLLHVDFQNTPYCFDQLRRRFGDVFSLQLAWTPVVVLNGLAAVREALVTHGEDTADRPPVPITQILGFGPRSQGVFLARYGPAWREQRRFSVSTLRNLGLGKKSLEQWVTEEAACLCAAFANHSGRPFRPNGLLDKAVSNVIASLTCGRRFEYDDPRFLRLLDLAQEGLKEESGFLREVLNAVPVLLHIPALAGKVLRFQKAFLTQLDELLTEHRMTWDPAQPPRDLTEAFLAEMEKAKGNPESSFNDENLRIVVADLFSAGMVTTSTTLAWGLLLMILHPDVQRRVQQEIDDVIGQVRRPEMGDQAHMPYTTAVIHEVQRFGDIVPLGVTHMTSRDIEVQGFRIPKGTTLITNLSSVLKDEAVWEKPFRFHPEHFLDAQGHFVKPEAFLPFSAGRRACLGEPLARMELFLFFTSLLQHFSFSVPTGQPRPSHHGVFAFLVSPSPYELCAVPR
How it was run: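 Luminescence (RLU), read 20 min after detection reagent, indicated CYP2D6 conversion of proluciferin to luciferin during a 1 h NADPH-dependent reaction at room temperature.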

[6] = target: Cytochrome P450 2C19 (Homo sapiens) (UniProt P33261); test: Cytochrome P450 Family 2 Subfamily C Member 19 (CYP2C19) small molecule antagonists: luciferase reporter qHTS assay (AID 1671197); also: nearly all actives have a fitted effect of over 65% in size; also: potency is read from the fitted curve at half-maximal effect; as to activity change, negative = inhibition: series mostly up to about 120 µM
Chain of Cytochrome P450 2C19 (Homo sapiens) (P33261 whole entry, looked up): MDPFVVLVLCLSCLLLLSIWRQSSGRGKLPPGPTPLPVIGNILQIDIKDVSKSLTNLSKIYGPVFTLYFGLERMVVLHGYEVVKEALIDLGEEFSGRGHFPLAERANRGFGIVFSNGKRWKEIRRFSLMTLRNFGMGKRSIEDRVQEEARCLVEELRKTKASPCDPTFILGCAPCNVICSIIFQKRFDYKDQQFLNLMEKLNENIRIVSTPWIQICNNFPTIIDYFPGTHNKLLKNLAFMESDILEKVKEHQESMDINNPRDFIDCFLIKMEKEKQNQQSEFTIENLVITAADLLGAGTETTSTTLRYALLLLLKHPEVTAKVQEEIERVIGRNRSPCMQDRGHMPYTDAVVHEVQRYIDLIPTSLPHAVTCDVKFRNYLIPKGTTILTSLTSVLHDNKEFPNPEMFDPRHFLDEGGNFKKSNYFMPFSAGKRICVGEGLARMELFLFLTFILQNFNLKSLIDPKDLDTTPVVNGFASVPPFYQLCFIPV
How it was run: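 CYP2C19 P450-Glo, 1536-well qHTS. Cpd + enzyme/proluciferin substrate 10 min RT; + NADPH regen, 37C 1 h; stop with luciferin detection reagent, 20 min RT, luminescence (RLU). Pos ctrl ketoconazole.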

[7] = Caspase-3/7 induction in CHO-K1 cells by small molecules, qHTS assay (AID 1346980); also: nearly all actives have a fitted effect of over 15% in size
How it was run: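 Wild-type cells were seeded at 1,500 per well and settled 5 hr at 37 C, 5% CO2, then exposed to DMSO-dissolved compounds for 17 hr. Caspase-Glo 3/7 reagent was added, and luminescence was read after 30min at room temperature.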

[8] = target: Nuclear receptor subfamily 1 group I member 2 (Rattus norvegicus) (UniProt Q9R1A7); test: Rat pregnane X receptor (rPXR) activation by small molecules, qHTS assay (AID 1346983); conditions: rPXR luciferase reporter cells, One-Glo luminescence, 24 h; max activation: hits give high values; also: nearly all actives have a fitted effect of over 20% in size
Chain of Nuclear receptor subfamily 1 group I member 2 (Rattus norvegicus) (Q9R1A7 whole entry, looked up): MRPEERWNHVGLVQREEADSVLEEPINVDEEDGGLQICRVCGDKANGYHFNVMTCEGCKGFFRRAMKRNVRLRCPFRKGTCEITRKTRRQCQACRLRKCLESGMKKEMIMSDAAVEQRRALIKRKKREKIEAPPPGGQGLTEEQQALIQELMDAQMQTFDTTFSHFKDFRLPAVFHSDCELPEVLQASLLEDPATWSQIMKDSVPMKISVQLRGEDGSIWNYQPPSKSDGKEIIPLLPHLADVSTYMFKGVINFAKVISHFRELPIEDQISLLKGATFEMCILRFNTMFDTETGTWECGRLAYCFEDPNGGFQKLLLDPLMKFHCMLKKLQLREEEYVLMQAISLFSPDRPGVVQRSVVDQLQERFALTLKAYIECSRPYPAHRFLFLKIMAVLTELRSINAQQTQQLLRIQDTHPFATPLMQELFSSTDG
How it was run: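 Cell-based rPXR luciferase reporter assay, 2,000 cells per well, rested 5hr at 37 C before compound addition in DMSO, then 24 hr at 37 C. One-Glo reagent was added and luminescence read after 30 min at room temperature.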

[9] = target: Nuclear receptor subfamily 1 group I member 2 (Homo sapiens) (UniProt O75469); test: CYP3A4 induction through human pregnane X receptor (PXR) by small molecules, qHTS assay (AID 1346984); also: nearly all actives have a fitted effect of over 40% in size
How it was run: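 qHTS, concentration-response format: HepG2 DPX-2 line, PXR/CYP3A4-luc. Exposure 24 h, 37C. Substrate Luciferin-IPA 3uM final, 3 h. Detection One-Glo, 30 min RT.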

[10] = target: Nuclear receptor subfamily 1 group I member 2 (Homo sapiens) (UniProt O75469); test: Human pregnane X receptor (PXR) activation by small molecules, qHTS assay (AID 1346985); also: nearly all actives have a fitted effect of over 40% in size
How it was run: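 DPX-2 cells (HepG2 co-transfected with a PXR response element and a CYP3A4-promoter luciferase construct) were seeded at 2,000 per well, rested 5 hr at 37C, then exposed to DMSO-dissolved compounds for 24 hr. Activation was read as luciferase luminescence.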

SMILES: COc1cccc(O)c1
- Potency [1]: inactive
- Potency [2]: inactive
- Potency [3]: inactive
- Potency [4]: inactive
- Potency [5]: inactive
- Potency [6]: inactive

SMILES: CC(C)(c1cc(Br)c(O)c(Br)c1)c1cc(Br)c(O)c(Br)c1
- Potency [1]: inactive
- Potency [2]: 60.9 µM (active)
- Potency [3]: inactive
- Potency [4]: 54.3 µM (active) and 60.9 µM (active) and 57.9 µM (active)
- Potency [5]: inactive
- Potency [6]: 22.4 µM (active) and 35.5 µM (active)

SMILES: C=CC(=O)OCCOCC(CC)(COCCOC(=O)C=C)COCCOC(=O)C=C
- Potency [1]: inactive
- Potency [2]: 8.02 µM (active)
- Potency [3]: 63.7 µM (active)
- Potency [4]: 28.4 µM (active)
- Potency [6]: 23.4 µM (active)

SMILES: Clc1ccc(C(Cn2ccnc2)OCc2ccsc2Cl)c(Cl)c1 (centres undefined)
- Potency [1]: inactive
- Potency [2]: 21.1 µM (active)
- Potency [7]: inactive
- Potency [5]: 3.47 µM (active)
- Potency [6]: 0.347 µM (active)

SMILES: CC(C)=C1CC[C@@H](C)CC1=O
- Potency [1]: inactive
- Potency [2]: inactive
- Potency [7]: inactive
- Potency [3]: inactive
- Potency [5]: inactive
- Potency [6]: inactive

SMILES: CC(C)=CCCC(C)O (centres undefined)
- Potency [1]: inactive
- Potency [2]: inactive
- Potency [3]: inactive
- Potency [4]: inactive
- Potency [5]: inactive
- Potency [6]: inactive

SMILES: S=C(SSSSSSC(=S)N1CCCCC1)N1CCCCC1
- caspase activation [1]: 0.0321% [at 19 µM]
- Potency [2]: 7.56 µM (active)
- activity change, negative = cytotoxicity [3]: 7.87% [at 19 µM]
- activation [4]: 19.2% [at 19 µM]
- activity change, negative = inhibition [5]: -19.3% [at 23.6 µM]

SMILES: CC(O)C#CC(C)O (centres undefined)
- Potency [1]: inactive
- Potency [2]: 27 µM (active)
- Potency [3]: inactive
- Potency [4]: 24.1 µM (active)
- Potency [5]: 35.2 µM (active)

SMILES: CCCCN(CCCC)CCC(O)c1cc2c(Cl)cc(Cl)cc2c2cc(C(F)(F)F)ccc12 (centres undefined)
- Potency [1]: inactive
- Potency [2]: 26.6 µM (active)
- Potency [3]: inactive
- Potency [4]: 21.1 µM (active)
- max activation [8]: -2.62%
- Potency [9]: inactive
- Potency [10]: inactive
- Potency [5]: 1.55 µM (active)
- Potency [6]: inactive

SMILES: C/C=C/C(=O)C1=C(C)CCCC1(C)C
- Potency [1]: inactive
- Potency [2]: inactive
- Potency [7]: inactive
- Potency [3]: inactive
- Potency [5]: inactive
- Potency [6]: 79.6 µM (active)

SMILES: CCOC(=O)CN
- Potency [1]: inactive
- Potency [2]: inactive
- Potency [3]: inactive
- Potency [4]: inactive
- Potency [6]: inactive

SMILES: Cc1cc(Nc2ccc(O)cc2)ccc1N
- Potency [1]: inactive
- Potency [2]: 27.2 µM (active)
- Potency [3]: 48.3 µM (active)
- Potency [4]: 9.64 µM (active)
- Potency [5]: 39.8 µM (active)
- Potency [6]: 19.9 µM (active)

SMILES: NC1(c2ccc(-c3nc4ccn5c(=O)[nH]nc5c4cc3-c3ccccc3)cc2)CCC1
- Potency [1]: inactive
- Potency [2]: 26.6 µM (active)
- Potency [7]: inactive
- Potency [6]: inactive
